Nine compounds from PubChem BioAssay can be followed below.

A short description of experiment [1]: resazurin metabolic signal in HepG2 cells – cell-based, resazurin fluorescence, 24 h, PK04 Diversity Set, profiling panel (AID 1172). Also: test concentration not given here. The conditions noted are these: HepG2 viability, higher = more signal. Background: Resazurin is reduced to fluorescent resorufin, in cell work by metabolically active cells.
Experiment [2] in a line: budding yeast growth changes without added modifier – OD600, strain BY4716, 24 h, basal condition, primary screen (AID 1173). The conditions noted are these: S. cerevisiae BY4716 growth, OD600, 24 h; higher = more signal, called active from +8 up or from −8 down.
Experiment [3] is described as follows: viability profiling in MM1S myeloma cells – cell-based, resazurin fluorescence, basal, 24 h, PK04 Diversity Set, profiling panel (AID 1174).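 Also: MM1S multiple myeloma cell line; test concentration not given here.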 The conditions noted are these: higher = more signal, called active from +8 up or from −8 down.
Experiment [4] addresses Dihydroorotate dehydrogenase (quinone), mitochondrial (Plasmodium falciparum (isolate 3D7)) (UniProt Q08210). In words: inhibition of P. falciparum DHODH – biochemical, C-terminal His tag, absorbance 600 nm, primary screen (AID 1175).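 Also: recombinant parasite enzyme with a five histidine tag at its C terminus; test concentration not given here.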 The conditions noted are these: PfDHODH enzyme, DCIP absorbance 600 nm; higher = more signal, called active from +8 up or from −8 down.
Experiment [5] can be described thus: inhibition of PAO1 biofilm formation – strain PAO1, LB-PBS medium, absorbance 600 nm, primary screen (AID 1176). Also: test concentration not given here. Particulars: P. aeruginosa PAO1 growth/biofilm, A600, 12 h; higher = more signal.
The nature of experiment [6]: growth modulation of vineyard yeast isolate – strain RM11-1a, OD600, basal, 24 h, primary screen (AID 1177).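 Also: cultures grown under basal conditions with no added stressor; test concentration not given here.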 The conditions noted are these: S. cerevisiae RM11-1a growth, OD600, 24 h; higher = more signal, called active from +8 up or from −8 down.
A short description of experiment [7]: growth of efflux-deficient E. coli DRC39 – strain DRC39, OD650, 24 h, E. coli filamentation inducers, primary screen (AID 1178).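 Also: growth measured as culture turbidity by optical density at 650 nm; test concentration not given here.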 The conditions noted are these: E. coli DRC39 acrAB, higher = more signal, called active from +8 up or from −8 down.
Experiment [8] in a line: growth of efflux-deficient E. coli DRC39 – strain DRC39, OD650, 48 h, E. coli filamentation inducers, primary screen (AID 1179).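 Also: screen aims at cell division blockers that make cells filament.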 The conditions noted are these: E. coli DRC39 delta-acrAB growth, higher = more signal, called active from +8 up or from −8 down.
Experiment [9] is described as follows: viability profiling in RPMI8226 myeloma cells – cell-based, resazurin fluorescence, basal, 24 h, PK04 Diversity Set, profiling panel (AID 1180).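 Also: RPMI8826 multiple myeloma cell line at 5000 cells per well; test concentration not given here.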 Particulars: higher = more signal.
Experiment [10] concerns the target E3 ubiquitin-protein ligase XIAP (Homo sapiens) (UniProt P98170). In words: small molecules binding XIAP protein – biophysical, small-molecule microarray, fluorescence 635 nm, primary screen (AID 1181).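 Also: score merges 667 nm emission and signal to noise over triplicate slides.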 The conditions noted are these: higher = more signal.

SMILES strings stand for the structures. Activity calls are given as the source filed them. Unless noted, no rule for the calls is given here.

Sequence of Dihydroorotate dehydrogenase (quinone), mitochondrial (Plasmodium falciparum (isolate 3D7)) (Q08210 whole entry, looked up): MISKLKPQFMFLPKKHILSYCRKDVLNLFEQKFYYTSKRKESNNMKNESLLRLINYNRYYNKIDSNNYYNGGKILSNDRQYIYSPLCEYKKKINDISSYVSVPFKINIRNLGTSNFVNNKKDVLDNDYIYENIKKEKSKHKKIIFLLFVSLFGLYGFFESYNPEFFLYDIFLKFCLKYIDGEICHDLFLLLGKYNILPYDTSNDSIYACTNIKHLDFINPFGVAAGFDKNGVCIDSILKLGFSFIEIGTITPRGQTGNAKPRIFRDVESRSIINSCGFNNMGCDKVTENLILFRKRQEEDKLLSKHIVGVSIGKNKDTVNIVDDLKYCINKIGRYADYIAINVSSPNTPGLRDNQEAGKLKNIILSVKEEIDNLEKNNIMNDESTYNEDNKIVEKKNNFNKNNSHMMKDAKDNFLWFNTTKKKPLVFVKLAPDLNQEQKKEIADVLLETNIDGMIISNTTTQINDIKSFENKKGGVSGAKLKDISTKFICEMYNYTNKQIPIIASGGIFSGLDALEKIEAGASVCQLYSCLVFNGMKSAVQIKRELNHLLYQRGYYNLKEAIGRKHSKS
Sequence of E3 ubiquitin-protein ligase XIAP (Homo sapiens) (P98170 whole entry, looked up): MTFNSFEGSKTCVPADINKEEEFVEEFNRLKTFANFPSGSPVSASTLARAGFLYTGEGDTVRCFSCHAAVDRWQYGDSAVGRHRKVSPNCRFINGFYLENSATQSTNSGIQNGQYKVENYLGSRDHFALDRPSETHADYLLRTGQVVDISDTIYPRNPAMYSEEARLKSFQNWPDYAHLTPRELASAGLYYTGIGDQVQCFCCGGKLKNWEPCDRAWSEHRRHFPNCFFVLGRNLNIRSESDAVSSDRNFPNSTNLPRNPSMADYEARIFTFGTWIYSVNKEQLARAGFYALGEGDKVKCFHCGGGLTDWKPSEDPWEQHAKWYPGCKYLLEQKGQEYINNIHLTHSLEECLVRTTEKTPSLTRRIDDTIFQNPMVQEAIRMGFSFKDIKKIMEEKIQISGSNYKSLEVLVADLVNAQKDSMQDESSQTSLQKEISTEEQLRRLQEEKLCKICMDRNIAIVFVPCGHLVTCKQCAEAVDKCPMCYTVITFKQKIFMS

In the case of `C[C@@H](c1ccccc1)N1C(=O)[C@H]2[C@H]3[C@H](O)[C@H](O)CC(=NO[C@@H]4O[C@H](CO)[C@@H](O)[C@H](O)[C@H]4O)[C@@H]3CC[C@H]2C1=O`, the z-score in experiment [1] is -0.416; in experiment [2] it was 0.0492 (inactive); in experiment [3], -0.671 (inactive); in experiment [5], 0.14 (inactive); in experiment [6] it was -0.294 (inactive); in [7], -0.403 (inactive). Also, the z-score in experiment [8] was 0.334 (inactive); in [9] it was -0.361. For the same compound, the composite z-score was -0.337 (inactive) in experiment [4] and -0.254 in [10].

On to `CCOC(=O)[C@H](CC(C)C)NC(=O)CCC1CC(OC(=O)NCc2cccc3ccccc23)CC2(CCCC(COC(=O)NCC3CCCCC3)O2)O1` (stereo not given in full), for which the z-score is 0.865 in experiment [1]; -0.0452 (inactive) in experiment [2]; 1.27 (inactive) in experiment [3]; -1.45 (inactive) in experiment [5]; -0.288 (inactive) in experiment [6]; -0.765 (inactive) in [7]. The z-score in [8] is -0.0838 (inactive); in [9], 0.463. Also, the composite z-score in [4] is -2.33 (inactive); in experiment [10], -0.0333.

On to `CCN1C(=O)[C@H]2[C@H]3[C@H](O)[C@H](O)CC(=NNC(=O)OCc4ccc(OC)cc4)[C@@H]3CC[C@H]2C1=O`, for which the z-score was -0.295 in experiment [1]; 0.303 (inactive) in experiment [2]; -0.938 (inactive) in experiment [3]; -0.708 (inactive) in [5]; -1.33 (inactive) in [6]; -0.154 (inactive) in [7]. Also, the z-score in experiment [8] is -0.0457 (inactive); in experiment [9], -0.381. For the same compound, the composite z-score in experiment [4] is -0.367 (inactive); in [10], -0.0416.

With `CCCCc1nc2c(c3c1C[C@H](C)OC3)CN(CCOc1ccccc1)CC2`, the z-score in experiment [1] was -0.492; in experiment [2] it was -3.28 (inactive); in experiment [3], 0.422 (inactive); in experiment [5], 1.1 (inactive); in experiment [6] it was -1.49 (inactive); in [7] it was 1.18 (inactive). The z-score in experiment [8] is -0.908 (inactive); in experiment [9] it was 0.386. The figures for the composite z-score in experiment [4] and in [10] were -0.845 (inactive) and 0.437, respectively.

For the compound `O=C(C=Cc1ccc2c(c1)OCO2)c1ccc(F)cc1`, the z-score in [1] is -0.214; in experiment [2] it was -10.1 (active); in [3] it was -0.194 (inactive); in [5] it was -0.245 (inactive); in experiment [6], -0.31 (inactive); in experiment [7], 0.264 (inactive). For the same compound, the z-score in [8] was -0.423 (inactive); in experiment [9], -0.538. In addition, the composite z-score in [4] is 0.184 (inactive); in [10] it was -0.176.

Turning to `CCOC(=O)[C@H](CC(C)C)NC(=O)CCC1CC(OC(=O)NCCc2ccc(F)cc2)CC2(CCCC(COC(=O)NCCc3ccccc3OC)O2)O1` (stereo not given in full), the z-score in [1] is -0.285; in [2] it was -0.376 (inactive); in [3], 0.311 (inactive); in experiment [5], 0.45 (inactive); in experiment [6], 0.354 (inactive); in [7], 0.61 (inactive). Further, the z-score in [8] was 0.376 (inactive); in experiment [9], 0.441. The composite z-score in experiment [4] is -0.991 (inactive); in experiment [10], -0.0565.

`Cc1ccc(S(=O)(=O)NC(CCc2ccccc2)CC(=O)C(C)(C)C)cc1` (stereo not given): the z-score in experiment [1] was 0.277; in experiment [2] it was -1 (inactive); in [3], -0.146 (inactive); in experiment [5], 0.143 (inactive); in experiment [6] it was 0.384 (inactive); in experiment [7] it was 0.628 (inactive). In addition, the z-score in experiment [8] is 0.274 (inactive); in experiment [9] it was 0.159. Besides, the composite z-score is 0.0379 (inactive) in experiment [4] and -0.195 in experiment [10].

As for `CCOC(=O)[C@H](Cc1ccccc1)NC(=O)CCC1CC(OC(=O)NCc2ccc3c(c2)OCO3)CC2(CCCC(COC(=O)NCCc3ccccc3OC)O2)O1` (stereo not given in full), the z-score in experiment [1] is -0.23; in experiment [2], 0.911 (inactive); in experiment [3], -0.32 (inactive); in experiment [5], 0.426 (inactive); in [6], 0.824 (inactive); in experiment [7], -0.0754 (inactive). Besides, the z-score in experiment [8] is -0.731 (inactive); in [9] it was 0.0481. In addition, the results for the composite z-score in [4] and in experiment [10] were 0.0964 (inactive) and -0.024, respectively.

As to `CCCCC#C[C@@H]1C=C[C@H](OC(C)=O)[C@@H](COC(C)=O)O1`, the z-score in experiment [1] was 0.693; in experiment [2], -1.44 (inactive); in experiment [3], -3.24 (inactive); in experiment [5], 0.909 (inactive); in [6] it was -0.667 (inactive); in experiment [7], -0.233 (inactive). Also, the values for the z-score in [8] and in experiment [9] were -0.248 (inactive) and -1.82, respectively. Also, the values for the composite z-score in experiment [4] and in experiment [10] were -0.216 (inactive) and 0.474, respectively.
